Test results: PubChem BioAssay AID1159580 (chemical genetic matrix, 2015)
In all, about 5,500 compounds went through this assay and about 2,000 (36%) were called active. Not shown: some 18% with an inconclusive outcome. Rule as the data show it: active = normalized growth mostly below about 0.91 (no sharp cut-off); inconclusive = no clear call, values can overlap the other calls; inactive = mostly above about 0.92. Some of the results follow.

Assay: chemical genetic growth profiling, strain panel (AID 1159580);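 also: tested at 20 µM; growth read once vehicle control cultures reached saturation at 30 °C; 1 = growth at the plate median or of vehicle wells; lower values mean less growth of the strain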
Conditions: growth OD

Measured: normalized growth

CC1=C2CCC3C(CC[C@]4(C)C(=O)CCC34)[C@@]2(C)CCC1=O (some centres not stated)
inactive: S. cerevisiae deletion strains, locus YJR075W, strain HOC1, active compounds read low 0.968 | S. cerevisiae deletion strains, locus YKL009W, strain mrt4, active compounds read low 0.948 | S. cerevisiae deletion strains, locus YKL068W, active compounds read low 0.985 | S. cerevisiae deletion strains, locus YKL085W, strain MDH1 (second series), active compounds read low 0.983 | S. cerevisiae deletion strains, locus YKL085W, strain MDH1, active compounds read low 0.983 | S. cerevisiae deletion strains, locus YKL160W, strain elf1, active compounds read low 0.936 | S. cerevisiae deletion strains, locus YKL190W, strain CNB1, active compounds read low 0.98 | S. cerevisiae deletion strains, locus YKR001C, strain vps1, active compounds read low 0.9 | S. cerevisiae deletion strains, locus YKR026C, strain gcn3, active compounds read low 0.998 | S. cerevisiae deletion strains, locus YKR091W, strain srl3, active compounds read low 0.985 | S. cerevisiae deletion strains, locus YLL001W, strain dnm1, active compounds read low 0.937 | S. cerevisiae deletion strains, locus YLL026W, active compounds read low 0.994 | S. cerevisiae deletion strains, locus YLL041C, strain sdh2, active compounds read low 0.984 | S. cerevisiae deletion strains, locus YLR027C, strain aat2, active compounds read low 0.948 | S. cerevisiae deletion strains, locus YLR058C, strain SHM2, active compounds read low 0.976 | S. cerevisiae deletion strains, locus YLR102C, strain apc9, active compounds read low 0.977 | S. cerevisiae deletion strains, locus YLR113W, strain HOG1, active compounds read low 0.974 | S. cerevisiae deletion strains, locus YLR221C, strain rsa3, active compounds read low 0.994 | S. cerevisiae deletion strains, locus YLR258W, strain gsy2, active compounds read low 0.959 | S. cerevisiae deletion strains, locus YLR262C, strain YPT6, active compounds read low 0.613 | S. cerevisiae deletion strains, locus YLR268W, strain sec22, active compounds read low 1.02 | S. cerevisiae deletion strains, locus YLR320W, strain mms22, active compounds read low 0.94 | S. cerevisiae deletion strains, locus YLR330W, strain CHS5, active compounds read low 0.982 | S. cerevisiae deletion strains, locus YLR342W, strain FKS1 (second series), active compounds read low 0.811 | S. cerevisiae deletion strains, locus YLR342W, strain FKS1, active compounds read low 0.951 | S. cerevisiae deletion strains, locus YLR357W, strain rsc2, active compounds read low 1.01 | S. cerevisiae deletion strains, locus YLR370C, strain arc18, active compounds read low 0.986 | S. cerevisiae deletion strains, locus YLR371W, strain rom2, active compounds read low 0.983 | S. cerevisiae deletion strains, locus YLR384C, strain iki3, active compounds read low 0.983 | S. cerevisiae deletion strains, locus YML016C, strain PPZ1, active compounds read low 0.965 | S. cerevisiae deletion strains, locus YML032C, strain rad52, active compounds read low 0.966 | S. cerevisiae deletion strains, locus YML120C, strain ndi1, active compounds read low 0.955 | S. cerevisiae deletion strains, locus YML124C, strain tub3, active compounds read low 0.969 | S. cerevisiae deletion strains, locus YMR058W, strain fet3, active compounds read low 0.976 | S. cerevisiae deletion strains, locus YMR078C, strain ctf18, active compounds read low 0.953 | S. cerevisiae deletion strains, locus YMR125W, strain sto1, active compounds read low 0.993 | S. cerevisiae deletion strains, locus YMR129W, active compounds read low 0.993 | S. cerevisiae deletion strains, locus YMR205C, strain PFK2, active compounds read low 0.9 | S. cerevisiae deletion strains, locus YMR231W, strain pep5, active compounds read low 0.976 | S. cerevisiae deletion strains, locus YMR263W, strain SAP30, active compounds read low 0.971 | S. cerevisiae deletion strains, locus YMR307W, strain GAS1, active compounds read low 0.759 | S. cerevisiae deletion strains, locus YNL067W, strain RPL9B, active compounds read low 0.987 | S. cerevisiae deletion strains, locus YNL128W, strain TEP1, active compounds read low 0.99 | S. cerevisiae deletion strains, locus YNL153C, strain GIM3, active compounds read low 0.99 | S. cerevisiae deletion strains, locus YNL183C, strain NPR1, active compounds read low 0.839 | S. cerevisiae deletion strains, locus YNL209W, strain ssb2, active compounds read low 0.962 | S. cerevisiae deletion strains, locus YNL233W, strain BNI4, active compounds read low 0.962 | S. cerevisiae deletion strains, locus YNL248C, strain rpa49, active compounds read low 1.01 | S. cerevisiae deletion strains, locus YNL250W, strain rad50, active compounds read low 0.951 | S. cerevisiae deletion strains, locus YNL271C, strain bni1, active compounds read low 0.957 | S. cerevisiae deletion strains, locus YNL298W, strain CLA4, active compounds read low 0.929 | S. cerevisiae deletion strains, locus YNL322C, strain KRE1 (second series), active compounds read low 0.986 | S. cerevisiae deletion strains, locus YNL322C, strain KRE1, active compounds read low 0.983 | S. cerevisiae deletion strains, locus YNR049C, strain mso1, active compounds read low 0.997 | S. cerevisiae deletion strains, locus YOL006C, strain TOP1, active compounds read low 0.729 | S. cerevisiae deletion strains, locus YOL012C, strain htz1 1.08 | S. cerevisiae deletion strains, locus YOL147C, strain pex11, active compounds read low 0.959 | S. cerevisiae deletion strains, locus YOR001W, strain rrp6, active compounds read low 1.01 | S. cerevisiae deletion strains, locus YOR061W, strain CKA2, active compounds read low 0.979 | S. cerevisiae deletion strains, locus YOR069W, strain VPS5, active compounds read low 0.973 | S. cerevisiae deletion strains, locus YOR070C, strain gyp1, active compounds read low 0.959 | S. cerevisiae deletion strains, locus YOR080W, strain dia2, active compounds read low 0.995 | S. cerevisiae deletion strains, locus YOR083W, strain WHI5, active compounds read low 0.915 | S. cerevisiae deletion strains, locus YOR106W, strain vam3, active compounds read low 0.944 | S. cerevisiae deletion strains, locus YOR136W, strain idh2, active compounds read low 0.961 | S. cerevisiae deletion strains, locus YOR144C, strain elg1, active compounds read low 0.958 | S. cerevisiae deletion strains, locus YOR231W, strain MKK1, active compounds read low 0.955 | S. cerevisiae deletion strains, locus YOR265W, strain rbl2, active compounds read low 0.985 | S. cerevisiae deletion strains, locus YOR270C, strain vph1, active compounds read low 0.844 | S. cerevisiae deletion strains, locus YOR290C, strain snf2, active compounds read low 0.898 | S. cerevisiae deletion strains, locus YOR316C, strain cot1, active compounds read low 0.98 | S. cerevisiae deletion strains, locus YPL051W, strain arl3, active compounds read low 0.921 | S. cerevisiae deletion strains, locus YPL055C, strain LGE1, active compounds read low 0.871 | S. cerevisiae deletion strains, locus YPL106C, strain sse1, active compounds read low 1 | S. cerevisiae deletion strains, locus YPL240C, strain hsp82, active compounds read low 0.987 | S. cerevisiae deletion strains, locus YPL241C, strain CIN2, active compounds read low 0.986 | S. cerevisiae deletion strains, locus YPL256C, strain CLN2, active compounds read low 0.927 | S. cerevisiae deletion strains, locus YPR119W, strain clb2, active compounds read low 0.979 | S. cerevisiae deletion strains, locus YPR141C, strain kar3, active compounds read low 0.951 | S. cerevisiae deletion strains, locus YPR163C, strain tif3, active compounds read low 0.927 | S. cerevisiae deletion strains, locus YPR167C, strain met16, active compounds read low 0.972 | S. cerevisiae deletion strains, strain wtn01, active compounds read low 0.964 | S. cerevisiae strains, strain wild type, active compounds read low 0.942
active: S. cerevisiae deletion strains, locus YLR039C, strain RIC1, active compounds read low 0.587 | S. cerevisiae deletion strains, locus YLR262C, strain YPT6 (second series), active compounds read low 0.655 | S. cerevisiae deletion strains, locus YLR418C, strain cdc73, active compounds read low 0.771 | S. cerevisiae deletion strains, locus YMR223W, strain ubp8, active compounds read low 0.9 | S. cerevisiae deletion strains, locus YNL071W, strain lat1, active compounds read low 0.863 | S. cerevisiae deletion strains, locus YNL307C, strain MCK1, active compounds read low 0.695 | S. cerevisiae deletion strains, locus YNR052C, strain pop2, active compounds read low 0.89 | S. cerevisiae deletion strains, locus YOR184W, strain ser1, active compounds read low 0.719 | S. cerevisiae deletion strains, locus YPL078C, strain atp4, active compounds read low 0.887
